Source: paper PMC4552634, “A New Set of Chemical Starting Points with Plasmodium falciparum Transmission-Blocking Potential for Antimalarial Drug Discovery” (PLoS ONE, 2015)
Screen size: about 13,000 compounds; about 3,200 (25%) showed an effect of 50% or more. The list shows a part of the results.

System: P. falciparum stage V gametocytes
Parameters: BacTiter-Glo ATP luminescence viability of purified stage V gametocytes in 384-well plates, per cent inhibition versus DMSO
Settings: 48 h, 5 µM; inhibitor

Structure (SMILES) | % Inhibition [%]
c1ccc(COc2ccccc2COc2ccccc2-c2ccc3cccnc3n2)cc1 [TCMDC-136713] | 16.91
CC(C)(C)c1ccccc1SC1=C(O)CC2(CCNCC2)OC1=O [TCMDC-140973] | 16.85
CN(CC(=O)Nc1cc(C(F)(F)F)ccc1-n1cncn1)Cc1ccc2ccccc2c1 [TCMDC-125257] | -1.841
Cc1ccc(Nc2cc(C)nn2-c2nc(C)cc(=O)[nH]2)cc1 [TCMDC-123713] | 62.43
CCc1c[nH]c2c(N3CCCC3=O)cc(C(=O)N[C@@H](Cc3ccccc3)[C@H](O)CNC(C)(C)CCCC(C)C)cc12 [TCMDC-135025] | 68.24
CCCCCCCN1CC[C@@H](CCCc2ccnc3ccc(OC)cc23)[C@@H](CNC)C1 [TCMDC-139875] | 105.4
C#CC(C)(CO)N1CCCC1 (stereo not drawn) [TCMDC-131372] | -4.555
COc1cc2nc(N3CCC(CNC(=O)c4ccc(-c5ccc(C(=O)N(C)C)cc5)cc4)CC3)nc(N)c2cc1OC [TCMDC-138719] | 58.63
Nc1ccn([C@@H]2O[C@H](COC(c3ccccc3)(c3ccccc3)c3ccccc3)[C@@H](O)[C@@H]2O)c(=O)n1 [TCMDC-131864] | 13.5
COc1ccc(-n2nc(C)cc2C(=O)NCc2ccc(-c3c(C)noc3C)cc2)cc1 [TCMDC-133779] | 19.66
Cc1noc(C)c1CN1CCCN(c2ccc3c(c2)CCN(Cc2ccc(-c4ncc[nH]4)cc2)CC3)CC1 [TCMDC-136548] | -0.683
Cc1cccc2nc(-c3ccc(-c4cccc(CN5CCN(c6ccc(C#N)cn6)CC5)c4)s3)[nH]c12.O=C(O)C(F)(F)F [TCMDC-133111] | -25.75
Cc1ccc(CN2CCC(Oc3cccc(NC(=O)c4ccc(C(F)(F)F)cc4)c3)CC2)cc1 [TCMDC-133736] | -34.39
CC(C)C(C)(C#N)NC(=O)CSc1nc2ccc([N+](=O)[O-])cc2s1 (centres unmarked) [TCMDC-123610] | 79.56
COc1cccc(-c2csc(C(=O)NCC3CCN(Cc4ccc(C(C)C)cc4)C3)c2)c1 (centres unmarked) [TCMDC-134439] | 107.3
O=C(Nc1ccc(-c2cccc(-c3nc4ccc(C(F)(F)F)cc4[nH]3)c2)cc1)c1ccncc1 [TCMDC-136964] | -22.85
CCC(C)NS(=O)(=O)c1ccc2nc(Nc3ccc(C)c(Cl)c3)n(C(C)C(C)C)c2c1 (centres unmarked) [TCMDC-134310] | -65.92
Nc1ncc(-c2cccc(F)c2)cc1-c1nc2ccc(F)cc2[nH]1 [TCMDC-133132] | -10.73
Cc1cc(NC(=O)c2ccc(-c3ccccc3)cc2)no1 [TCMDC-123478] | 45.67
NC1CCN(c2cnn(Cc3cccc(NC(=O)Nc4ccc(-c5ccccc5)cc4)c3)c(=O)c2Cl)CC1 [TCMDC-141930] | 54.32
CC(C)NCc1ccc(-c2ccc(NC(=O)c3ccc(C#N)cc3)cc2)cc1 [TCMDC-132589] | 83.96

Structure (SMILES) | % Inhibition [%]
COC(=O)c1cc(OC)c(OC)cc1NC(=O)NC12CC3CC(CC(C3)C1)C2 [TCMDC-124384] | -44.27
CC1CN(Cc2ccc(-c3ccc(-c4nc5ccccc5[nH]4)cc3)cc2)CC(C)O1.O=C(O)C(F)(F)F (centres unmarked) [TCMDC-133828] | -35.16
O=S(=O)(Nc1cccc(CCN2CCCCC2CCN2CCCC2)c1)c1ccc(Oc2ccccc2)cc1 (stereo not drawn) [TCMDC-134094] | 61.85
Cc1c(F)cc(C(=O)NC2CC2)cc1-c1ccc2c(cnn2S(=O)(=O)c2cccs2)c1 [TCMDC-135215] | -11.35
Cc1c(CN2CCC(N3CCC(C(=O)NC4CC4)CC3)CC2)[nH]c2c(Cl)cccc12 [TCMDC-124608] | 11.69
CN(CCS(C)(=O)=O)Cc1ccc(-c2ccc3ncnc(Nc4ccc(OCc5cccc(F)c5)c(Cl)c4)c3c2)o1 [TCMDC-138629] | -22.68
O=C(NCCN1CCCC1)c1cc(-c2ccc(Cl)c(O)c2)c(-c2ccncc2)o1 [TCMDC-135295] | 13.58
CCNc1cc(C(=O)N[C@@H](Cc2ccccc2)[C@H](O)CNC(C)(C)Cc2cccc(Cl)c2)cc(N2CCCCS2(=O)=O)c1 [TCMDC-135309] | 13.84
Fc1ccc2nc(-c3ccc(-c4ccc(CN5CCN(c6cnccn6)CC5)cc4)s3)[nH]c2c1 [TCMDC-133893] | 9.584
COc1ccc2nc3cc(Cl)ccc3c(NCCO)c2c1 [TCMDC-124272] | 0.5882
COc1cc(N)c(Cl)cc1C(=O)NC1CCC(NCC2CCCCC2)CC1 (centres unmarked) [TCMDC-136726] | 0.4196
COc1cc(NC(=O)Nc2ccnc3ccccc23)cc(OC)c1 [TCMDC-139446] | 84.12
Cc1ccc(NC(=O)C2CCC2)cc1-c1ccc(C(=O)NCC2CC2)cc1 [TCMDC-138709] | -25.69
COc1cc(NC(=O)/C=C/c2cc(F)cc(F)c2F)cc(OCCN2CCCCC2)c1 [TCMDC-140932] | -50.87
COc1ccc2ncc(C#N)c(CCN3CCC(NCc4cnc5c(c4)OCCO5)CC3)c2n1 [TCMDC-135230] | 35.06
CCN(CCCN1CCCCC1)c1cc(C)nc(Nc2ccc(C)cc2Cl)n1 [TCMDC-132442] | 11.92
COCCn1c(-c2cccc(Cl)c2)nn(-c2ccc([N+](=O)[O-])cc2C#N)c1=S [TCMDC-134719] | 95.24
O=c1cc(NC[C@H]2CCC[C@@H]2NC2CCCc3c2[nH]c2ccccc32)[nH]c2ccccc12 (some centres unmarked) [TCMDC-139785] | 10.53
O=C(Nc1cccc(-c2cccc(-c3nc4ccc(F)cc4[nH]3)c2)c1)c1cnc[nH]1 [TCMDC-136932] | -61.11
CCN1CCc2nc3ccccc3c(C(=O)Nc3ccc(C#N)cc3)c2C1 [TCMDC-124513] | 54.17
